Screening data (PubChem)
A selection: hits, their analogues and other compounds. The true share with any hit is near 2.4%.
Pol kappa inh: blocks human DNA polymerase kappa activity; AID 588579; Potency, µM (doses to about 107 µM), for inactives: at the top dose activity, negative = inhibition, usual class: inhibitors; Q9UBT6; actives 0.53% (n = 400,000); purified Pol kappa, fluorescent DNA synthesis assay, 10 min; note: % is set by controls: 0 for no effect and ±100 for the full control effect
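Enzyme at 10 nM met test compounds for 15 min at room temperature. Substrate addition (50 nM final) began the reaction, which was monitored by fluorescence at 0 and 10 min.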
FEN1 inh: blocks human flap endonuclease 1; P39748; Recombinant FEN1 flap cleavage, fluorescence, 15 min; Potency, µM (titrated, usually from 114 µM), without a hit: at the highest dose activity change, negative = inhibition, hits mostly inhibitors; actives 0.35% (n = 390,000); AID 588795; note: % is set by controls: 0 for no effect and ±100 for the full control effect; nearly all actives have a fitted effect of over 65% in size
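Read-out was taken twice, immediately and after 15 min, following addition of 50 nM substrate to 10 nM FEN1 that had sat with test compound for 15 min at room temperature. Curves came from a four-parameter Hill model.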
WRN inhibitor: blocks human WRN helicase. actives 0.46% (n = 360,000). Potency, µM (series often up to 114 µM), inactives show top-dose activity change, negative = inhibition, hits mostly inhibitors. WRN helicase unwinding, fluorescent forked duplex, kinetic. AID 651768. Q14191; note: % is set by controls: 0 for no effect and ±100 for the full control effect; nearly all actives have a fitted effect of over 55% in size
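Kinetic red-fluorescence monitoring (525/598 nm) tracks WRN helicase activity after 100 nM fluorophore-quencher forked duplex and 2 mM ATP are added to 20 nM enzyme pretreated 15 min at room temperature with compound.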
POLB inh: inhibitors of human DNA polymerase beta; Pol beta primer extension/strand displacement, fluorescence kinetic; Potency, µM (titrated, usually from 114 µM), for the others: at the highest dose activity change, negative = inhibition, usual class: inhibitors; actives 1.3% (n = 340,000); AID 485314; P06746; note: % is set by controls: 0 for no effect and ±100 for the full control effect
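Kinetic readout of DNA synthesis with strand displacement by Pol beta. Compound and 10 nM enzyme sit 15 min at room temperature; 50 nM substrate starts the reaction, read immediately and at 10 min.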
POLH inh: DNA polymerase eta (human) inhibition. Q9Y253. recombinant Pol eta, fluorescent DNA replication assay. Potency, µM (doses to about 114 µM), inactives show top-dose activity change, negative = inhibition, usual class: inhibitors. actives 1.2% (n = 390,000). AID 588591; note: % is set by controls: 0 for no effect and ±100 for the full control effect
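Pol eta (10 nM) was preincubated with compounds for 15 min at room temperature, after which fluorescent replication substrate (50 nM final) was added to start the reaction. Fluorescence was read kinetically at 0 and 10 min.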
POLI inh: blocks human DNA polymerase iota activity; Q9UNA4; Pol iota fluorescent replication assay, 10 min; Potency, µM (titrated, usually from 115 µM), inactives show at the highest dose activity, negative = inhibition, most hits filed as inhibitors; actives 1% (n = 390,000); AID 588590
Target sequence (Q9UNA4 whole entry, looked up): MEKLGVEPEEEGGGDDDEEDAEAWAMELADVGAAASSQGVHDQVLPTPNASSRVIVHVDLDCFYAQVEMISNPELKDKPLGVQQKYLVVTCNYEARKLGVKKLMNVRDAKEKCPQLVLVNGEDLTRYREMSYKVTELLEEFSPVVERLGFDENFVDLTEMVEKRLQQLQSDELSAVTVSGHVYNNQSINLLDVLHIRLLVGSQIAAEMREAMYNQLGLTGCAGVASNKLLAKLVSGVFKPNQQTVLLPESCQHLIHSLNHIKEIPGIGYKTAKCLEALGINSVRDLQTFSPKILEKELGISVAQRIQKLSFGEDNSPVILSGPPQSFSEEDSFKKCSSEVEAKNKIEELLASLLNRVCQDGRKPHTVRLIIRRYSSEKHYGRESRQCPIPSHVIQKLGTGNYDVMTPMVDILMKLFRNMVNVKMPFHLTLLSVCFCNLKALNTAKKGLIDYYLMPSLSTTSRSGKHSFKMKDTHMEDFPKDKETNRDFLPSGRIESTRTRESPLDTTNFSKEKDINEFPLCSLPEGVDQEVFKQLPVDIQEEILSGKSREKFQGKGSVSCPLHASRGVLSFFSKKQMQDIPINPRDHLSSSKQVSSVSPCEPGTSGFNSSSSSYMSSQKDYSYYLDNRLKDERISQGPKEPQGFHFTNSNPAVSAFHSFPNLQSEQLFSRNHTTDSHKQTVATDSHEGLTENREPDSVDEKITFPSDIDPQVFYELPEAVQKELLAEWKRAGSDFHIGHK
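Pol iota at 10 nM preincubated 15 min with compounds at room temperature; reaction started with fluorescent substrate, 50 nM final. Fluorescence read kinetically at 0 and 10 min; buffer-only wells as negative control.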
* marks the source's active call; other numbers are inactive results; ? = inconclusive; . = not tested or not shown; [ ] = remark or other dose. Calls come from the whole dose curve; as a rule, active = well fitted curve in the direction sought with a large enough effect; inconclusive = small, poorly fitted or top-dose-only effect, or another doubt; inactive = no such curve, though single readings can be large; an effect the other way counts as inactive or inconclusive. Potency is the fitted concentration of half-maximal effect.

SMILES | Pol kappa inh | FEN1 inh | WRN inhibitor | POLB inh | POLH inh | POLI inh
COc1ccc2cc(C(=O)Nc3ccccc3)sc(=O)c2c1OC | ? | 0.7% | -35.1% | 22.4µM* | ? | 18.1%
Cc1ccc(N=Nc2c(=O)[nH]n3c(=O)cc(C)[nH]c23)cc1 | -23.7% | -19.7% | -14.6% | 0.891µM* | -1.4% | ?
C/C=C(\NNC(C)=O)c1ccc(O)cc1 | -2.2% | -7.8% | . | . | . | 1.1%
CC(=O)N1CC(O)CC1C(=O)O (configuration not stated) | 11.0%[19.4 µM] | . | . | . | . | .
Cc1nnc(-c2cccc(Br)c2)c2cn(-c3ccccc3)nc12 | -6.7% | ? | 2.1% | 14.3% | -0.9% | 0.8%
CC(C)CCn1c(SC(C)C#N)nc2ccccc2c1=O (configuration not stated) | -14.9% | ? | . | . | . | -12.5%
CC(NC(=O)CCC(=O)Nc1ccccc1O)c1ccccc1 (configuration not stated) | -1.4% | 8.4% | 0.0% | . | -19.0% | 49.2%
COc1ccc(S(=O)(=O)/N=C2/NC(=O)/C(=C\c3cc(OC)c(OC)cc3[N+](=O)[O-])S2)cc1 | -6.0% | 6.3% | -29.5% | 3.8% | -20.3% | -11.5%
C=C(CCC(=O)c1ccccc1)C(=O)c1ccccc1 | 3.7% | -18.1% | -16.4%[11.6 µM] | ? | 15.8µM* | ?
Cn1cnnc1SCC(=O)Nc1nc(-c2ccccc2)cs1 | -5.5% | -0.4% | -6.3% | 15.8µM* | -9.6% | 38.2%
Cc1cc(N)c2ccccc2[n+]1CCCCCCCCCCCCCC[n+]1c(C)cc(N)c2ccccc21 | . | . | . | 10µM* | ? | -123.2%[58.9 µM]
COc1ccccc1NC(=O)CSc1sc2c(O)cc(=O)[nH]c2c1C#N | 50.1µM* | 50.1µM* | 50.1µM* | 0.562µM* | 20µM* | 2.82µM*
Cc1c(NC(=O)C(C)OC(=O)c2cccnc2Cl)c(=O)n(-c2ccccc2)n1C (configuration not stated) | 5.1% | 0.1% | 2.9% | . | -9.2% | 79.4µM*
Cc1cccc(Nc2nn3c(=O)c4cc5c(cc4nc3s2)OCO5)c1 | -7.7% | 4.1% | . | 3.16µM* | -4.7% | -2.4%
CNc1nc(-c2ccccc2C)nc2ccccc12 | 2.2%[60.1 µM] | . | . | . | . | .
Cc1nn(CC(=O)NC2CCCCC2)c(=O)c2cc3cc(F)ccc3n12 | -11.1% | -0.5% | . | 4.2% | -15.4% | 32.5%
Cc1nnc(SCc2ccc(CSc3nnc(C)c(=O)[nH]3)cc2)[nH]c1=O | -10.6% | 3.8% | -11.3%[11.6 µM] | ? | 79.4µM* | ?
COc1ccc(C2Nc3cccc4cccc(c34)N2)cc1Br | -2.0% | -13.1% | ? | -2.3% | -13.0% | 61.8%
COc1ccc(C)cc1NC(=O)NCc1ccc2c(c1)CCN2C(=O)c1ccccc1 | -7.2%[60.1 µM] | -13.9% | . | 25.2% | -20.0% | -8.4%
O=C(C[N+]12CN3CN(CN(C3)C1)C2)c1ccc(Br)cc1 | -16.6% | 3.3% | . | . | . | -6.7%
CNc1cc(-c2ccccc2C)ncn1 | 4.7%[60.1 µM] | . | . | . | . | .
O=C(Nc1ccc(C(=O)N2CCCCC2)cc1)c1ccccc1 | -5.4% | -3.4% | -3.3% | . | 2.7% | 2.8%
Oc1ccc(N=Cc2ccc(OCc3ccccc3)cc2)cc1 | -22.0% | ? | -18.7% | 1.8% | 22.4µM* | ?
C[n+]1c(-c2ccccc2)cc2c(=Cc3ccc([N+](=O)[O-])cc3)c3ccccc3n21 | -3.2% | -19.4% | ? | . | 6.8% | 50.1µM*
CN(C)c1cccc(C(=O)NNC(=O)NC2CCCCC2)c1 | -3.0% | 0.6% | 5.2% | 0.6%[57.1 µM] | -10.9% | -9.4%
SMILES | Pol kappa inh | FEN1 inh | WRN inhibitor | POLB inh | POLH inh | POLI inh
COc1ccc(NC2CCCN(C(=O)CCN3CCOCC3)C2)cc1 (configuration not stated) | -1.6% | 1.1% | 4.4% | 3.7% | -2.6% | 79.4µM*
C=CCn1c(=O)[nH]c2cc(C(=O)N3CCN(c4cccc(Cl)c4)CC3)ccc2c1=O | -25.5% | -9.1% | -17.2% | -68.3% | ? | 89.1µM*
COc1ccc(O)c(/C=N/NC(=O)c2ccc(N3CCCC3=O)cc2)c1 | -45.0% | -0.5% | -15.9% | 10µM* | -10.9% | ?
C[N+]1(CC(=O)c2ccc(Cl)c(Cl)c2)CCOCC1 | -23.9% | 2.9% | . | . | . | 6.4%
CC(NC(=O)CN1c2cccc3cccc(c23)S1(=O)=O)c1ccc(S(N)(=O)=O)cc1 (configuration not stated) | ? | -14.4% | ? | . | 20µM* | 28.2µM*
Cc1ccc(F)cc1NC(=O)N1CCN(c2ccnc3cc(Cl)ccc23)CC1 | -8.1% | -13.2% | -0.2% | -23.4% | -23.9% | 30.2%
O=C(Nc1cccnc1Cl)c1cnn2c1NC(=C1CC1)C=C2C(F)F | -7.1% | 9.7% | . | . | . | -2.9%
NS(=O)(=O)c1cc(C(=O)N=Nc2c(O)[nH]c3ccccc23)ccc1Cl | -30.7% | -20.9% | -7.4%[11.6 µM] | 22.4µM* | ? | 50.1µM*
